Common to all, as to assay: NCI-60 one-dose screen, 48 h (100 = growth as untreated, 0 = no growth, -100 = all killed)
For one experiment, the system named is RPMI-8226 leukemia. Conditions: 10 µM unless noted.
A further experiment has as its system OVCAR-8 ovarian. The conditions noted are these: 10 µM unless noted.
The test system of the next experiment is OVCAR-5 ovarian. The conditions noted are these: 10 µM unless noted.
For the next experiment, the system named is OVCAR-4 ovarian. Conditions: 10 µM unless noted.
For the next experiment, the system named is SK-OV-3 ovarian. The conditions noted are these: 10 µM unless noted.
Another experiment relates to IGROV1 ovarian. The conditions noted are these: 10 µM unless noted.
The test system of a further experiment is OVCAR-3 ovarian. Conditions: 10 µM unless noted.
A further experiment has as its system HS 578T breast. The conditions noted are these: 10 µM.
A further experiment relates to NCI/ADR-RES ovarian. The conditions noted are these: 10 µM unless noted.
For the next experiment, the system named is T-47D breast. The conditions noted are these: 10 µM unless noted.
The test system of the next experiment is BT-549 breast. The conditions noted are these: 10 µM unless noted.
Another experiment concerns MDA-MB-435 melanoma. Conditions: 10 µM unless noted.
The subject of a further experiment is SW-620 colon. The conditions noted are these: 10 µM unless noted.
The next experiment has as its system MCF7 breast. Conditions: 10 µM unless noted.
The test system of another experiment is HCT-116 colon. The conditions noted are these: 10 µM unless noted.
The next experiment concerns HCC-2998 colon. Conditions: 10 µM unless noted.
The subject of the next experiment is KM12 colon. The conditions noted are these: 10 µM unless noted.

This is part of a sample that, as a whole, favours compounds with a hit. Of some 83,000 tested, about 20% had one in any assay.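 Treatment: one concentration, 48 hours, 96-well format. Scoring: percent growth, with anything below 10 considered active.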 Unmarked numbers belong to inactive results. Calls of active or inactive are those of the source.

Regarding `CC(C)=CCC[C@H](C)c1ccc(C)c2c1OCN(CCO)C2`, the growth with RPMI-8226 leukemia is 83.2%; in the experiment with OVCAR-8 ovarian, 86.3%; with OVCAR-5 ovarian, 83.7%; in the experiment with OVCAR-4 ovarian, 79%; in the experiment on SK-OV-3 ovarian, 105%; in the experiment on IGROV1 ovarian, 66.7%. In addition, the growth with OVCAR-3 ovarian was 86.1%; in the experiment on HS 578T breast, 75.6%; in the experiment on NCI/ADR-RES ovarian, 73.5%; in the experiment with T-47D breast it was 70%; with BT-549 breast, 95.8%; in the experiment with MDA-MB-435 melanoma, 101%. The growth in the experiment with SW-620 colon was 100%; in the experiment with MCF7 breast, 83.9%; with HCT-116 colon, 71.8%; in the experiment on HCC-2998 colon, 84.4%; with KM12 colon, 103%.

Take `CCC(C)C1NC(=O)c2nc(oc2-c2ccccc2)-c2csc(n2)-c2csc(n2)-c2nc(oc2C)-c2coc(n2)CNC(=O)C(C(C)CC)NC1=O` (stereo unspecified): the growth in the experiment on RPMI-8226 leukemia is -63.5% (active); in the experiment with OVCAR-8 ovarian it was -62% (active); in the experiment with OVCAR-5 ovarian it was -86.1% (active); in the experiment with OVCAR-4 ovarian it was -80.6% (active); in the experiment with SK-OV-3 ovarian, -89.2% (active); with IGROV1 ovarian it was -71.5% (active). In addition, the growth with OVCAR-3 ovarian was -88% (active); with HS 578T breast it was -57.3% (active); in the experiment on NCI/ADR-RES ovarian, 12.3%; in the experiment with T-47D breast, -62.5% (active); with BT-549 breast, -78.4% (active); with MDA-MB-435 melanoma it was -87.5% (active). The growth with SW-620 colon was -82.6% (active); with MCF7 breast, -68.6% (active); in the experiment with HCT-116 colon, -59% (active); in the experiment on HCC-2998 colon, -80.1% (active); in the experiment with KM12 colon, -73.9% (active).

As to `Clc1ccccc1Nc1nnc(-c2ccncc2)s1`, the growth in the experiment with RPMI-8226 leukemia was 89.2%; in the experiment with OVCAR-8 ovarian, 100%; with OVCAR-5 ovarian, 107%; with OVCAR-4 ovarian, 94.5%; in the experiment on SK-OV-3 ovarian, 105%; in the experiment on IGROV1 ovarian, 101%. Further, the growth is 110% in the experiment on OVCAR-3 ovarian; 94.9% with HS 578T breast; 102% in the experiment with NCI/ADR-RES ovarian; 89.5% in the experiment with T-47D breast; 90.4% with BT-549 breast; 93.6% in the experiment with MDA-MB-435 melanoma. In addition, the growth in the experiment with SW-620 colon was 91.6%; in the experiment with MCF7 breast it was 96%; with HCT-116 colon it was 102%; in the experiment with HCC-2998 colon it was 106%; with KM12 colon, 107%.

For `O=C(/C=C/c1ccccc1)n1c(-c2ccccc2)nc2ccccc21`, the growth was 105% with RPMI-8226 leukemia; 98.9% in the experiment with OVCAR-8 ovarian; 95.7% in the experiment on OVCAR-5 ovarian; 101% with OVCAR-4 ovarian; 110% with SK-OV-3 ovarian; 105% in the experiment with IGROV1 ovarian. Also, the growth in the experiment on OVCAR-3 ovarian is 111%; in the experiment on HS 578T breast it was 104%; in the experiment on NCI/ADR-RES ovarian it was 104%; in the experiment with T-47D breast, 97.3%; in the experiment on BT-549 breast it was 112%; with MDA-MB-435 melanoma, 99.9%. Also, the growth in the experiment with SW-620 colon is 102%; in the experiment with MCF7 breast it was 97.5%; with HCT-116 colon, 109%; in the experiment on KM12 colon, 104%.

As for `Clc1ncnc2scc(C3COc4ccccc4O3)c12` (stereo unspecified), the growth is 95.7% in the experiment with RPMI-8226 leukemia; 92.8% with OVCAR-8 ovarian; 94.4% in the experiment with OVCAR-5 ovarian; 92.8% in the experiment on OVCAR-4 ovarian; 115% with SK-OV-3 ovarian; 121% in the experiment on IGROV1 ovarian. Moreover, the growth was 106% in the experiment with OVCAR-3 ovarian; 92.3% with HS 578T breast; 109% in the experiment with NCI/ADR-RES ovarian; 78.2% with T-47D breast; 70% in the experiment with BT-549 breast; 97.5% with MDA-MB-435 melanoma. In addition, the growth was 93.3% in the experiment on SW-620 colon; 76.7% in the experiment with MCF7 breast; 86.2% in the experiment on HCT-116 colon; 87.7% in the experiment on HCC-2998 colon; 104% in the experiment with KM12 colon.

As for `C=CCn1c(SCC(=O)Nc2ccc(C(=O)/C=C/c3ccc(Cl)cc3)cc2)nnc1-c1ccc(Cl)cc1`, the growth in the experiment with RPMI-8226 leukemia was 17.2%; in the experiment with OVCAR-8 ovarian, 87.9%; with OVCAR-5 ovarian it was 104%; in the experiment with OVCAR-4 ovarian it was 94.8%; in the experiment on SK-OV-3 ovarian, 92%; in the experiment on IGROV1 ovarian, 79.5%. The growth in the experiment with OVCAR-3 ovarian was 89.1%; with HS 578T breast, 84.8%; in the experiment with NCI/ADR-RES ovarian it was 80.5%; in the experiment on T-47D breast, 76%; in the experiment on BT-549 breast it was 82.5%; with MDA-MB-435 melanoma, 96.7%. Further, the growth was 97.9% in the experiment on SW-620 colon, 43.2% in the experiment with MCF7 breast, 90.4% in the experiment with HCC-2998 colon and 94.2% with KM12 colon.

On to `COCCOCCOCc1n(Cc2ccc3ccccc3n2)c2ccccc2[n+]1Cc1ccc2ccccc2c1`, for which the growth in the experiment with RPMI-8226 leukemia was -30.3% (active); in the experiment on OVCAR-8 ovarian, 9.25% (active); in the experiment with OVCAR-5 ovarian it was 14.7%; with OVCAR-4 ovarian, 9.99% (active); in the experiment on SK-OV-3 ovarian, -6.91% (active); in the experiment with IGROV1 ovarian it was -9.44% (active). The growth in the experiment on OVCAR-3 ovarian was 1.01% (active); in the experiment on HS 578T breast it was 20.3%; in the experiment with NCI/ADR-RES ovarian, 98.9%; with T-47D breast, 4.77% (active); in the experiment with BT-549 breast it was -9.56% (active); in the experiment with MDA-MB-435 melanoma it was -21.9% (active). Also, the growth is 12.4% in the experiment with SW-620 colon; 4.87% (active) with MCF7 breast; 7.79% (active) with HCT-116 colon; 12.8% in the experiment on HCC-2998 colon; -41.5% (active) in the experiment on KM12 colon.

Take `CSCCC1NC(=O)C(C(C)=Nc2ccccc2)=C1O` (stereo unspecified): the growth in the experiment on RPMI-8226 leukemia was 115%; with OVCAR-8 ovarian, 111%; in the experiment on OVCAR-5 ovarian, 120%; in the experiment on OVCAR-4 ovarian, 100%; with SK-OV-3 ovarian, 101%; with IGROV1 ovarian, 103%. Also, the growth in the experiment with OVCAR-3 ovarian is 117%; in the experiment on HS 578T breast, 105%; in the experiment on NCI/ADR-RES ovarian, 104%; with T-47D breast, 103%; in the experiment with BT-549 breast it was 105%; with MDA-MB-435 melanoma, 95.4%. For the same molecule, the growth in the experiment with SW-620 colon is 104%; with MCF7 breast, 91.3%; in the experiment on HCT-116 colon, 107%; in the experiment on HCC-2998 colon it was 113%; in the experiment with KM12 colon it was 79.3%.

Take `CCCCCc1c(C)[nH]c(/C=C2\N=C(c3ccc[nH]3)C=C2CC)c1C`: the growth in the experiment on RPMI-8226 leukemia was -63.7% (active); with OVCAR-8 ovarian, -65.2% (active); in the experiment with OVCAR-5 ovarian, -95.5% (active); in the experiment with OVCAR-4 ovarian it was -89.8% (active); in the experiment on SK-OV-3 ovarian, -95.5% (active); in the experiment with IGROV1 ovarian, -63.3% (active). Further, the growth in the experiment with OVCAR-3 ovarian is -97.5% (active); in the experiment on HS 578T breast it was -27.5% (active); with NCI/ADR-RES ovarian, -78.8% (active); in the experiment with T-47D breast it was -75% (active); with BT-549 breast it was -96.6% (active); in the experiment with MDA-MB-435 melanoma, -77.9% (active). In addition, the growth in the experiment on SW-620 colon was -92.6% (active); with MCF7 breast, -85.3% (active); in the experiment on HCT-116 colon, -95.4% (active); in the experiment on HCC-2998 colon, -90.4% (active); in the experiment on KM12 colon, -91.4% (active).

The values above are taken from PubChem BioAssay (NCI).
